Test results taken from the supplement of paper PMC10849652.
About 7,900 targets were measured; listed, in parts, are those with a hit and a random draw of the rest. About 0.6% of all pairs of compound and target were hits.

How the values were obtained:
Test in all cases: log2 fold change, soluble protein after heating vs DMSO (PISA); higher = thermal stabilisation; K562 cells, 10 uM, 30 min; active = over 0.2 and 3.5 SD of the protein, either way, in both replicates (recomputed)
[1] = compound: CC[C@@H]1C(=O)N(C)c2cnc(Nc3ccc(C(=O)NC4CCN(C)CC4)cc3OC)nc2N1C1CCCC1
Summary of the method: (§1)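 Thermal stability values are relative to control samples and come from duplicates. They are expressed as log2 fold changes. For measurement, K562 cells (2×10^6 cells/mL) received 10 μM compound for 30 min, and aliquots were heated for 3 min over 48°C-58°C, pooled, and extracted at 4°C in PBS with 0.5% NP-40. Soluble protein, the supernatant after 21,000xg for 90 min, was quantified by TMTpro 16plex LC-MS/MS with equalised channel sums.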

volasertib = compound: CC[C@@H]1C(=O)N(C)c2cnc(Nc3ccc(C(=O)N[C@H]4CC[C@H](N5CCN(CC6CC6)CC5)CC4)cc3OC)nc2N1C(C)C [volasertib]
Summary of the method: as §1

[2] = compound: CC[C@H](C)N1C=C(C2=C(C=C(C=C21)C3=CN=C(C=C3)N4CCNCC4)C(=O)NCC5=C(C=C(NC5=O)C)C)C
Summary of the method: as §1

epoxomicin = compound: CC[C@H](C)[C@@H](C(=O)N[C@@H]([C@@H](C)O)C(=O)N[C@@H](CC(C)C)C(=O)[C@]1(CO1)C)NC(=O)[C@H]([C@@H](C)CC)N(C)C(=O)C [epoxomicin]
Summary of the method: as §1

[3] = compound: CCn1c(C(=O)N(C2CC2)C2CC2)cc2c3c(ncn3C)c(Nc3cc(C)n(C)n3)nc21
Summary of the method: as §1

[4] = compound: CCn1cc(-c2ccnc3[nH]c(-c4cccc(CN(C)C)c4)cc23)c(-c2ccc(NC(=O)N(C)C)cc2)n1
Summary of the method: as §1

[5] = compound: CN(C)CC(=O)Nc1ccc2[nH]c(=O)c3ccccc3c2c1
Summary of the method: as §1

rosiglitazone = compound: CN(CCOC1=CC=C(C=C1)C[C@H]2C(=O)NC(=O)S2)C3=CC=CC=N3 (racemic) [rosiglitazone]
Summary of the method: as §1

[6] = compound: CN1C2=C(C3=C1C(=O)N(N=C3)CC4=CC(=CC=C4)N)SC(=C2)S(=O)C
Summary of the method: as §1

[7] = compound: CN1CCC(CNc2ccc3ncc(-c4cccc(OC(F)(F)F)c4)n3n2)CC1
Summary of the method: as §1

saracatinib = compound: CN1CCN(CCOc2cc(OC3CCOCC3)c3c(Nc4c(Cl)ccc5c4OCO5)ncnc3c2)CC1 [saracatinib]
Summary of the method: as §1

sotrastaurin = compound: CN1CCN(c2nc(C3=C(c4c[nH]c5ccccc45)C(=O)NC3=O)c3ccccc3n2)CC1 [sotrastaurin]
Summary of the method: as §1

alvocidib = compound: CN1CC[C@H](c2c(O)cc(O)c3c(=O)cc(-c4ccccc4Cl)oc23)[C@H](O)C1 [alvocidib]
Summary of the method: as §1

Tubastatin A = compound: CN1CCc2c(c3ccccc3n2Cc2ccc(C(=O)NO)cc2)C1 [Tubastatin A]
Summary of the method: as §1

[8] = compound: CNC(=O)C1=CC=CC=C1NC2=NC(=NC=C2Cl)NC3=C(C=C(C=C3)N4CCOCC4)OC
Summary of the method: as §1

defactinib = compound: CNC(=O)c1ccc(Nc2ncc(C(F)(F)F)c(NCc3nccnc3N(C)S(C)(=O)=O)n2)cc1 [defactinib]
Summary of the method: as §1

rucaparib = compound: CNCc1ccc(-c2[nH]c3cc(F)cc4c3c2CCNC4=O)cc1 [rucaparib]
Summary of the method: as §1

[9] = compound: CNc1nc(-c2ccc3c(N)n[nH]c3c2)cc(N2C[C@@H](C(=O)NC3CCCCC3)CC[C@H]2C)n1
Summary of the method: as §1

encorafenib = compound: COC(=O)N[C@@H](C)CNc1nccc(-c2cn(C(C)C)nc2-c2cc(Cl)cc(NS(C)(=O)=O)c2F)n1 [encorafenib]
Summary of the method: as §1

[10] = compound: COC(=O)[C@H](CCSC)NC(=O)C1=C(C=C(C=C1)NC[C@H](CS)N)C2=CC=CC=C2
Summary of the method: as §1

Measured: log2 fold change

GINS2 (UniProt Q9Y248)
Sequence of UniProt Q9Y248 (Q9Y248 whole entry, looked up): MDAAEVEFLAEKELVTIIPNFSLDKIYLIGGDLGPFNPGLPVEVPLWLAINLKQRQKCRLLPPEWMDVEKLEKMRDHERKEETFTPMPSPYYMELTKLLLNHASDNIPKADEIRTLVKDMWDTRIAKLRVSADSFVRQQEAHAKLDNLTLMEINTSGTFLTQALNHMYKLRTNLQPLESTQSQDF
inactive: [1] -0.011 | volasertib -0.07 | [2] 0.171 | epoxomicin 0.014 | [3] 0.008 | [4] -0.135 | [5] 0.06 | rosiglitazone 0.058 | [6] 0.064 | [7] 0.062 | saracatinib -0.078 | sotrastaurin -0.17 | alvocidib -0.181 | Tubastatin A 0.076 | [8] 0.025 | defactinib -0.067 | rucaparib -0.005 | [9] 0.203 | encorafenib 0.017 | [10] 0.057

HIKESHI (UniProt Q53FT3)
Sequence of UniProt Q53FT3 (Q53FT3 whole entry, looked up): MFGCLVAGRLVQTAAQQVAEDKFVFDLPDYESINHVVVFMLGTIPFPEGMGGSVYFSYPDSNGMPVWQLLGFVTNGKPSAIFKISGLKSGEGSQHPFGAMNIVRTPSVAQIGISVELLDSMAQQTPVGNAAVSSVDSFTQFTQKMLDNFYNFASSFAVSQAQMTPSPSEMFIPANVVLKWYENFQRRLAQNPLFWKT
inactive: [1] -0.116 | volasertib -0.178 | [2] 0.022 | epoxomicin -0.013 | [3] -0.015 | [4] 0.001 | [5] 0.008 | rosiglitazone 0.035 | [6] -0.018 | [7] 0.077 | saracatinib 0.03 | sotrastaurin 0.043 | alvocidib -0.068 | Tubastatin A -0.01 | [8] 0.046 | defactinib -0.038 | rucaparib 0.029 | [9] -0.003 | encorafenib 0.024 | [10] 0.028

HNRNPUL2 (UniProt Q1KMD3)
Sequence of UniProt Q1KMD3 (Q1KMD3 whole entry, looked up): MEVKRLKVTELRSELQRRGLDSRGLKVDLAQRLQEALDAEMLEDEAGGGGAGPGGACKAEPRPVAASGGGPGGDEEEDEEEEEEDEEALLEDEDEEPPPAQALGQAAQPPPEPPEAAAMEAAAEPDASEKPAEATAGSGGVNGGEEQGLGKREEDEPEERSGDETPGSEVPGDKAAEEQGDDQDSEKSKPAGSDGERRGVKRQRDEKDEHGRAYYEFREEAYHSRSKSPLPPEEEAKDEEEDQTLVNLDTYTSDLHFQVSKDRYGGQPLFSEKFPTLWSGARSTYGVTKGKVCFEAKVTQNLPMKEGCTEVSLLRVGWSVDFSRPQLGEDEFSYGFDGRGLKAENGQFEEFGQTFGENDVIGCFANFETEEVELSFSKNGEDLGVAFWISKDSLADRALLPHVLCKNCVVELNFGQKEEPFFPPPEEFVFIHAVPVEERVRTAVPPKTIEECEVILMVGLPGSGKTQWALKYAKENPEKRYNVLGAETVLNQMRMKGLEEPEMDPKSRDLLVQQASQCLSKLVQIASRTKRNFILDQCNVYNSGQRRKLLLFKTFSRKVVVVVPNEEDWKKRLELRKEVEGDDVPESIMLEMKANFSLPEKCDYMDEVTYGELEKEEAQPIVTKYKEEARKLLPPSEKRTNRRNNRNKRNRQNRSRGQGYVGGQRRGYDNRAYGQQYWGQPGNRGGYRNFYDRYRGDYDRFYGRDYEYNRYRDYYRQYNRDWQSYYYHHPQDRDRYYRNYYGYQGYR
active: defactinib 0.259
inactive: [1] 0.172 | volasertib 0.135 | [2] -0.023 | epoxomicin -0.084 | [3] -0.036 | [4] 0.092 | [5] -0.012 | rosiglitazone -0.007 | [6] 0.131 | [7] -0.013 | saracatinib -0.023 | sotrastaurin 0.039 | alvocidib 0.166 | Tubastatin A 0.065 | [8] -0.06 | rucaparib 0.125 | [9] -0.017 | encorafenib 0.007 | [10] 0.006

GTF2B (UniProt Q00403)
Sequence of UniProt Q00403 (Q00403 whole entry, looked up): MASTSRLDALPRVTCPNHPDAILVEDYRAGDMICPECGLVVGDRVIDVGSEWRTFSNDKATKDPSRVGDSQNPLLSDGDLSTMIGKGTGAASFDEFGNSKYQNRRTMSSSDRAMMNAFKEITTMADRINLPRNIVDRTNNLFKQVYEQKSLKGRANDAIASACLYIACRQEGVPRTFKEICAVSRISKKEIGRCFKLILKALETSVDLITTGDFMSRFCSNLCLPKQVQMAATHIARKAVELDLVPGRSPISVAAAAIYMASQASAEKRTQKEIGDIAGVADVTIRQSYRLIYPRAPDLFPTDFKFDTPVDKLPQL
active: volasertib -0.323
inactive: [1] -0.076 | [2] 0.091 | epoxomicin 0.096 | [3] -0.04 | [4] -0.015 | [5] 0.147 | rosiglitazone 0.083 | [6] -0.002 | [7] -0.193 | saracatinib -0.155 | sotrastaurin -0.103 | alvocidib -0.22 | Tubastatin A 0.135 | [8] -0.013 | defactinib -0.144 | rucaparib -0.017 | [9] 0.026 | encorafenib 0.023 | [10] -0.01

HIP1 (UniProt O00291)
Sequence of UniProt O00291 (O00291 whole entry, looked up): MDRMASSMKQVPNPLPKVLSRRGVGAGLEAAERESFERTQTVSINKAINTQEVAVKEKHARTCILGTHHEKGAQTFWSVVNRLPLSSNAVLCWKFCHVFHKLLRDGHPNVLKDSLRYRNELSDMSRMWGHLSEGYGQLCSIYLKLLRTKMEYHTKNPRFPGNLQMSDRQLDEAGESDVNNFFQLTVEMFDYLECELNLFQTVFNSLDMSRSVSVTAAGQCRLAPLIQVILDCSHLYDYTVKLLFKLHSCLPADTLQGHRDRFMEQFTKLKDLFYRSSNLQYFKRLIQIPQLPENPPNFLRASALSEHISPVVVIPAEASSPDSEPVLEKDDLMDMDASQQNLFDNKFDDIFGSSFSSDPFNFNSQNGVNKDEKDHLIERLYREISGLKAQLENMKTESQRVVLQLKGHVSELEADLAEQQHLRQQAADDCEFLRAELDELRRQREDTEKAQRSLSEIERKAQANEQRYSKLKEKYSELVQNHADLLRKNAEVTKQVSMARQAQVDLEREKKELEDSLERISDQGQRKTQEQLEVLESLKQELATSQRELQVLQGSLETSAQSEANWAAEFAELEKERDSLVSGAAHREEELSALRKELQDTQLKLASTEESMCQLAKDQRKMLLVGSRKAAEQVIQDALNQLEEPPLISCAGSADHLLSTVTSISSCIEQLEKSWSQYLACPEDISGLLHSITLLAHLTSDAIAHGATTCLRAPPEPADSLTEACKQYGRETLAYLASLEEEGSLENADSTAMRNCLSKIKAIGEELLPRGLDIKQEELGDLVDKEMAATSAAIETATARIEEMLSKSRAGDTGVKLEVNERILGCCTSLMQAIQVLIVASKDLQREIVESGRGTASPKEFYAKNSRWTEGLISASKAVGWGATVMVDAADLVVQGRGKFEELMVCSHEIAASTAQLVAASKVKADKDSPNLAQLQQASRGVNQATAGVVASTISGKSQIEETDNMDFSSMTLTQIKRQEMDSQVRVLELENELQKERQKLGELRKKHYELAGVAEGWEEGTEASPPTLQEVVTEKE
inactive: [1] 0.027 | volasertib -0.23 | [2] -0.095 | epoxomicin 0.085 | [3] 0.005 | [4] 0.031 | [5] -0.045 | rosiglitazone -0.007 | [6] -0.063 | [7] -0.148 | saracatinib 0.078 | sotrastaurin -0.079 | alvocidib -0.102 | Tubastatin A 0.038 | [8] 0.008 | defactinib -0.001 | rucaparib 0.065 | [9] -0.024 | encorafenib -0.048 | [10] -0.001

IFRD2 isoform 2 (UniProt Q12894)
Sequence of UniProt Q12894 (Q12894 whole entry, looked up): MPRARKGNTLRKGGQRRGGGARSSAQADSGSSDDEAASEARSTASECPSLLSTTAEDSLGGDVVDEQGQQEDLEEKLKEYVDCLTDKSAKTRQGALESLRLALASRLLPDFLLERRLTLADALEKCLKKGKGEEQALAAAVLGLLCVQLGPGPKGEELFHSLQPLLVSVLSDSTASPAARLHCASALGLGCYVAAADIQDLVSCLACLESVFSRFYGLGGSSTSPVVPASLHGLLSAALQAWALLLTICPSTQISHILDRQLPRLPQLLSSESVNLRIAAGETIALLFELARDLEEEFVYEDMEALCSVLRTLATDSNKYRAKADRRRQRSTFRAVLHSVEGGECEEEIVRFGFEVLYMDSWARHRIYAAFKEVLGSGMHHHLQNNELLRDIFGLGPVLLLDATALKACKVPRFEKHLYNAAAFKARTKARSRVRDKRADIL
active: rucaparib -0.549
inactive: [1] 0.084 | volasertib 0.045 | [2] -0.261 | epoxomicin -0.02 | [3] 0 | [4] 0.029 | [5] -0.319 | rosiglitazone 0.225 | [6] -0.023 | [7] 0.196 | saracatinib 0.126 | sotrastaurin 0.31 | alvocidib -0.017 | Tubastatin A -0.272 | [8] 0.022 | defactinib 0.16 | [9] -0.095 | encorafenib -0.031 | [10] 0.026

GTF3C5 isoform 3 (UniProt Q9Y5Q8)
Sequence of UniProt Q9Y5Q8 (Q9Y5Q8 whole entry, looked up): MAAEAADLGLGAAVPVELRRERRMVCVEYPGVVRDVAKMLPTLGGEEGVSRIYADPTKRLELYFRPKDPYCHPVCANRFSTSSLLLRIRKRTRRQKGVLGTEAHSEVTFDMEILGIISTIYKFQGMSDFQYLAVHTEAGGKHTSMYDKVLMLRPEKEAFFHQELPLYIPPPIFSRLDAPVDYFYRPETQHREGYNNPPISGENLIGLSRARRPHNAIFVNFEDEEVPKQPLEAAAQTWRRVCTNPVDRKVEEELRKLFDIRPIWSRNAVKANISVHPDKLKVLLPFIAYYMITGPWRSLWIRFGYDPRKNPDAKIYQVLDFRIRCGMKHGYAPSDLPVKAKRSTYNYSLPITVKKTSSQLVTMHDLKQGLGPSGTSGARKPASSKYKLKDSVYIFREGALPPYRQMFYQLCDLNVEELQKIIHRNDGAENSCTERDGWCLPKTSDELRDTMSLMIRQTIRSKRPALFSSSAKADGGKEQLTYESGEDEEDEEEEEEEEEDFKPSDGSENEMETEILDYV
inactive: [1] -0.188 | volasertib -0.157 | [2] 0.213 | epoxomicin -0.011 | [3] 0.029 | [4] -0.034 | [5] 0.078 | rosiglitazone 0.017 | [6] -0.025 | [7] 0.03 | saracatinib 0.024 | sotrastaurin -0.148 | alvocidib 0.036 | Tubastatin A 0.068 | [8] -0.02 | defactinib -0.069 | rucaparib -0.173 | [9] 0.056 | encorafenib 0.085 | [10] -0.021

FDFT1 (UniProt P37268)
Sequence of UniProt P37268 (P37268 whole entry, looked up): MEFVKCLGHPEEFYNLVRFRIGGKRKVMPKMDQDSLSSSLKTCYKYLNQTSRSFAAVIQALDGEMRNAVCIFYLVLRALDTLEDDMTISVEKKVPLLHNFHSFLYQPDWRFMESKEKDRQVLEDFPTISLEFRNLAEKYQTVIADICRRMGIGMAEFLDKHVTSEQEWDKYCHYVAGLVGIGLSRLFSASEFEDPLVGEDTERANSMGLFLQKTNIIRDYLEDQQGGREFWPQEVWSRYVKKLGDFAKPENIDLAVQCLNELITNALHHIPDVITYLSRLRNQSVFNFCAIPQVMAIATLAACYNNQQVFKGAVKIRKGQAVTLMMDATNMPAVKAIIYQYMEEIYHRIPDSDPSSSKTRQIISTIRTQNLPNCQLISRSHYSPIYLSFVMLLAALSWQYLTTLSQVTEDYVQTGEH
inactive: [1] -0.067 | volasertib -0.151 | [2] -0.01 | epoxomicin 0.06 | [3] -0.017 | [4] -0.06 | [5] 0.003 | rosiglitazone -0.024 | [6] -0.059 | [7] 0.067 | saracatinib 0.071 | alvocidib -0.033 | Tubastatin A 0.012 | [8] -0.002 | defactinib -0.02 | rucaparib 0.004 | [9] -0.072 | encorafenib -0.032 | [10] -0.028
active: sotrastaurin 0.604
